Results as given in PubChem BioAssay (NCI).
This is part of a sample that, as a whole, favours compounds with a hit. Of some 79,000 tested, about 15% had one in any assay. Active and inactive are the calls of the source. No stated cut-off is given here; in the data, active means growth inhibition above about 70%; inactive means the rest.

Assay: NCI Yeast Anticancer Drug Screen. Data for the mec2-1 strain (AID 157)
Details: S. cerevisiae mec2-1 strain, at 50.0 µM, hits give high values
Method: Growth inhibition of yeast strains with defined genetic alterations is measured as a screen for potential anti-cancer activity. Selected strains with alterations in DNA damage repair or cell cycle control were exposed to compounds and growth inhibition was measured relative to vehicle treated controls. The strain used in this assay is mec2-1

SMILES	growth inhibition
OCc1ccccc1F	-34% (inactive)
CC(=O)NC1(C)C(C)C2CC1C(C)C2(C)C (stereo not given)	-13.8% (inactive)
O=C(NC(CSSCC(NC(=O)OCc1ccccc1)C(=O)O)C(=O)O)OCc1ccccc1 (stereo not given)	-31.4% (inactive)
N=C(N=C(N)N)N1CCOCC1	20.1% (inactive)
Clc1ccc2c(c1)N(C1CCCN(Cc3ccccc3)C1)c1ccccc1S2 (stereo not given)	7.65% (inactive)
COc1ccc2c(c1)CCc1cc(OC)ccc1/[N+]([O-])=[N+]\2[O-]	1.25% (inactive)
[N-]=[N+]=Nc1ccnc2c(C(F)(F)F)cccc12	-18.1% (inactive)
CCOC(=O)C1(C(=O)OCC)CCC(C(OC)OC)C(CC(=O)OC)C1 (stereo not given)	-15.7% (inactive)
CC(C)NC(=O)C1CC2C=CC1C2 (stereo not given)	1.3% (inactive)
Cc1ccc([N+](=O)[O-])cc1NC(=O)Oc1cc(=O)oc2ccccc12	6.8% (inactive)
CN(N=O)C(=O)NC(CCCCNC(=O)OCc1ccccc1)C(=O)OCc1ccccc1 (stereo not given)	-10.1% (inactive)
Cc1ccc2c(c1)[nH]c(=S)n2C=C1C(=O)CC(C)(C)CC1=O	-63.3% (inactive)
O=C(O)C1CC2CC2C1 (stereo not given)	12% (inactive)
CCc1nc2cc(F)ccc2[nH]c1=O	24.2% (inactive)
Cc1cc2c(=O)cc(-c3ccccc3Cl)oc2c(C(=O)O)c1C	-10.3% (inactive)
COc1ccc(COC=O)cc1	-5.1% (inactive)
O=C(NNc1c(F)c(F)c(C(F)(F)F)c(F)c1F)c1ccccc1	-19.1% (inactive)
C=C(C)C(=O)NC(Cc1cnc[nH]1)C(=O)O (stereo not given)	0.5% (inactive)
Cc1c2n(c(=O)[nH]c1=O)C1OC(CO)C(N=[N+]=[N-])C1O2 (stereo not given)	-15.9% (inactive)
Cc1ncc(Cl)c2cc3ccccc3cc12	2.1% (inactive)

SMILES	growth inhibition
Cc1[nH]nc2c1NC(=O)OC2	-1.1% (inactive)
Cc1cc(Br)cc(C)c1NC(=O)C(=O)C(C(=O)c1ccncc1)C1OC(=O)c2ccccc21 (stereo not given)	-31.1% (inactive)
COc1ccc(/C=N/Nc2nc3ccccc3c(=O)n2-c2ccccc2)cc1	-17.8% (inactive)
Oc1ccc2ccc3[nH]cnc3c2c1	-25.4% (inactive)
CC(C)N(CCCCO)C(C)C	-0.3% (inactive)
COC1C(=O)OC(=O)C1OC (stereo not given)	-15.1% (inactive)
Cc1cc2c3c(c1)CCCN3CCC2	-8.9% (inactive)
COc1cc2c(cc1C(CC(C)=O)c1cc(OC)c(OC)c(OC)c1)OCO2 (stereo not given)	-10.2% (inactive)
COc1ccc(-c2c(C(=O)O)cc(O)c3cc(OC)c(OC)cc23)cc1OC	-2.9% (inactive)
O=C(c1ccccc1)c1ccccc1-c1nc2ccccc2c(=O)o1	-6.65% (inactive)
Nc1ccc(C(=O)N/C(=C\c2cccc([N+](=O)[O-])c2)c2nc3ccc(Cl)cc3[nH]2)cc1	-21.4% (inactive)
CCOCCOCCOC12C(=O)C(Cl)=C(Cl)C(=O)C13C1CC2C(Cl)C13 (stereo not given)	99.5% (active)
Cc1ccc(C(=O)OCc2ccccc2CN2CCCCC2)cc1	-8.35% (inactive)
CC(C)CCc1ccc2ccc3cccc4ccc1c2c34	3.55% (inactive)
C1CCCC(N2N=NC3C4CC(C5N=NN(C6CCCCCC6)C45)C32)CC1 (stereo not given)	17.5% (inactive)
COC1(OC)N=C(N)C2(C#N)C(C)=C3NCN(C)N=C3C12C#N (stereo not given)	3.2% (inactive)
CC(=O)Nc1nc(C)c(CC/C=C/c2ccc([N+](=O)[O-])cc2)c(Cl)n1	32.9% (inactive)
COc1cc([C@@H]2c3cc4c(cc3[C@H](OC3OC5COC(C(C)C)OC5C(O)C3O)C3COC(=O)[C@@H]32)OCO4)cc(OC)c1OC (stereo not given in full)	46.7% (inactive)
COC(=O)Nc1cc2c3c(c1)CCCN3CCC2	-4.05% (inactive)
Cc1ccc(S(=O)(=O)N2CCC(C(=O)N3CCCC3)(c3cccc(C)c3)CC2)cc1	-35.4% (inactive)
